# Several values for one entry are separate records, joined by “and”; a condition that tells them apart may be missing. Identical values can stand only once. Records with an inconclusive call do not appear. Entries that show only a call come without a potency. Where a structure was tested more than once in an assay, its records may differ in their call. Activity calls are given as the source filed them. Unless noted, calls follow the shape of the full dose curve.
# Legend:
# [1] = target: Gonadotropin-releasing hormone receptor (Homo sapiens) (UniProt P30968); test: Human gonadotropin-releasing hormone receptor (GnRHR) small molecule agonists, calcium flux assay in GnRHR-HEK293 cells (AID 1920063); also: nearly all actives have a fitted effect of over 35% in size; also: potency is read from the fitted curve at half-maximal effect
# In short: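 HEK293 cells stably expressing human GnRHR were plated 18 h at 37 °C, loaded with calcium dye 1 h at 37 °C, then given compound in agonist mode; fluorescence (Ex/Em 480/540) read kinetically for 3 min at 1 s intervals.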
# [2] = target: KiSS-1 receptor (Homo sapiens) (UniProt Q969F8); test: Human kisspeptin (KISS1R) small molecule agonists, calcium flux assay in KISS1R-HEK293 cells (AID 1920064; active = well fitted activation curve with a large enough effect in the repeat runs; also: potency is read from the fitted curve at half-maximal effect)
# In short: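 HEK293 cells stably expressing human KISS1R were plated 18 h at 37 °C, loaded with calcium dye for 1 h at 37 °C, then given compound by pin tool. Fluorescence (Ex/Em 480/540) was read kinetically for 3 min.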
# [3] = G protein-coupled receptor (GPCR) small molecule agonists, calcium flux assay: HEK293 wild type cell line counter screen (AID 1920065)
# In short: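 Cells were plated and cultured 18 h at 37 C/5% CO2, then loaded with calcium dye for 1 h at 37 C. Compounds in DMSO were pin-transferred in agonist mode, and fluorescence (Ex/Em 480/540) was read kinetically for 3 min at 1 s intervals.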
# [4] = p53 small molecule agonists, cell-based qHTS assay with human liver microsomes (AID 1963577)
# In short: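 p53RE-bla reporter cells were pre-incubated 5 h at 37 C, then treated with compounds plus human liver microsomes (0.5 mg/mL final) and NADPH (0.5 mg/mL final) for 16 h at 37 C. Beta-lactamase activity was read by LiveBLAzer fluorescence after 2 h at room temperature.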
# [5] = p53 small molecule agonists, cell-based qHTS assay with rat liver microsomes (AID 1963578)
# In short: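 p53RE-bla cells were exposed to compounds together with rat liver microsomes (0.5 mg/mL final) and NADPH (0.5 mg/mL final) for 16 h at 37 C, then read by LiveBLAzer beta-lactamase fluorescence after 2 h at room temperature.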
# [6] = p53 small molecule agonists, cell-based qHTS assay with human liver microsomes: qHTS cell viability counter screen (AID 1963579); also: nearly all actives have a fitted effect of over 45% in size; also: potency is read from the fitted curve at half-maximal effect
# In short: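 p53RE-bla cells (4,000/well) were pre-incubated 5 h at 37 C, then given compounds in DMSO plus human liver microsomes (0.5 mg/mL final) and NADPH (0.5 mg/mL final) for 16 h at 37 C. Viability was read by CellTiter-Glo luminescence.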
# [7] = p53 small molecule agonists, cell-based qHTS assay with rat liver microsomes: qHTS cell viability counter screen (AID 1963580); also: nearly all actives have a fitted effect of over 45% in size
# In short: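 p53RE-bla HCT-116 cells were exposed 16 h at 37 C to compounds with rat liver microsomes (0.5 mg/mL) and NADPH (0.5 mg/mL). Viability was measured in the same wells as ATP content by CellTiter-Glo luminescence.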
# [8] = p53 small molecule agonists, cell-based qHTS assay: qHTS cell viability counter screen (AID 1963581); also: nearly all actives have a fitted effect of over 45% in size
# In short: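 p53RE-bla HCT-116 cells were exposed to compounds for 16 h at 37 C; after the beta-lactamase FRET read in the same wells, CellTiter-Glo was added and luminescence (intracellular ATP) read after 30 min at room temperature.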
# [9] = p53 small molecule agonists, cell-based qHTS assay (AID 1963582; active = well fitted activation curve with a large enough effect in the signal ratio in the repeat runs, not every such curve was filed as active; the % refers to the signal ratio)
# In short: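 p53RE-bla beta-lactamase reporter cells rested 5 h at 37 C/5% CO2, then received compounds in DMSO by pin transfer and were incubated 16 h at 37 C. LiveBLAzer B/G FRET substrate was loaded for 2 h at room temperature before fluorescence reading.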
# [10] = target: 5-hydroxytryptamine receptor 2A (Homo sapiens) (UniProt P28223); test: 5-hydroxytryptamine receptor 2A (HTR2A) small molecule antagonists, cell-based qHTS assay (AID 1963586); also: nearly all actives have a fitted effect of over 45% in size; also: potency is read from the fitted curve at half-maximal effect
# In short: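 Antagonist-mode intracellular calcium assay: DOI (4 nM) added after 5 min compound pre-incubation at room temperature to dye-loaded HTR2A-CHO cells. Fluorescence followed for 3 min, sampled every second.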
# [11] = target: 5-hydroxytryptamine receptor 2A (Homo sapiens) (UniProt P28223); test: 5-hydroxytryptamine receptor 2A (HTR2A) small molecule agonists, cell-based qHTS assay (AID 1963587); also: nearly all actives have a fitted effect of over 30% in size; also: potency is read from the fitted curve at half-maximal effect
# In short: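 CHO cells stably expressing human HTR2A, plated 18 h, loaded with calcium dye 1 h at 37 C. Agonist mode: compounds added and intracellular calcium fluorescence recorded kinetically for 2 min at 1 sec intervals.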
# [12] = target: Muscarinic acetylcholine receptor M1 (Homo sapiens) (UniProt P11229); test: Cholinergic receptor muscarinic 1 (CHRM1) small molecule antagonists, cell-based qHTS assay (AID 1963588); also: nearly all actives have a fitted effect of over 40% in size; also: potency is read from the fitted curve at half-maximal effect
# In short: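 CHRM1-CHO calcium-flux assay, antagonist mode. Cells were seeded 18 h, dye-loaded 1 h at 37 C and given compound for 5 min at RT, then acetylcholine was added at 50nM. FDSS fluorescence was read 3 min; 15 concentrations, three runs.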
# [13] = target: Muscarinic acetylcholine receptor M1 (Homo sapiens) (UniProt P11229); test: Cholinergic receptor muscarinic 1 (CHRM1) small molecule agonists, cell-based qHTS assay (AID 1963589); also: nearly all actives have a fitted effect of over 35% in size
# In short: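 CHO cells stably expressing human CHRM1, seeded 18 h at 37 C/5% CO2, dye-loaded 1 h at 37 C, then given compound in agonist mode; intracellular calcium fluorescence read kinetically at 1 s intervals. Fifteen concentrations, three independent runs.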
# [14] = cAMP Responsive Elements (CRE) small molecule agonists, cell-based qHTS assay (AID 1963590)
# In short: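 CRE-bla HEK 293T cells in DMEM with 10% dialyzed FBS, NEAA, pyruvate and 25 mM HEPES were plated 18 h at 37 C/5% CO2, then exposed to compounds in DMSO for 3 h before LiveBLAzer B/G FRET substrate addition.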
# [15] = cAMP Responsive Elements (CRE) small molecule antagonists, cell-based qHTS assay (AID 1963591; active = well fitted inhibition curve with a large enough effect in the signal ratio in the repeat runs, not every such curve was filed as active; the % refers to the signal ratio)
# In short: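 CRE-bla HEK293T cells were plated 18 h at 37 °C/5% CO2, pinned with compound in DMSO, then stimulated with NKH477 at 0.25 uM final for 3 h. LiveBLAzer B/G FRET substrate was added and plates incubated 2 h at room temperature.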
# [16] = target: Beta-2 adrenergic receptor (Homo sapiens) (UniProt P07550); test: Adrenergic beta2 receptor (ADRB2) small molecule agonists, cell-based qHTS assay (AID 1963593);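 also: CHO cells stably overexpressing human ADRB2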
# In short: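 CHO cells stably over-expressing ADRB2 were plated overnight at 37C, then dosed with compounds plus a stimulation mix containing 100uM IBMX and 25uM Ro-20-1724 for 0.5hr at room temperature. cAMP was measured by HTRF competition, 1hr.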
# [17] = target: D(2) dopamine receptor (Homo sapiens) (UniProt P14416); test: Dopamine D2 receptor (DRD2) small molecule agonists, cell-based qHTS assay (AID 1963594); also: nearly all actives have a fitted effect of over 35% in size
# In short: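 HEK293 cells stably expressing human DRD2, pre-treated with PDE inhibitor Ro20-1724 (0.1 mM final) and compound 10 min at room temperature, then stimulated with NKH477 (200nM […]) for 30 min. cAMP read by HTRF (665/620 nm).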
# [18] = target: D(2) dopamine receptor (Homo sapiens) (UniProt P14416); test: Dopamine D2 receptor (DRD2) small molecule antagonists, cell-based qHTS assay (AID 1963595; active = well fitted inhibition curve with a large enough effect in the signal ratio in the repeat runs, with a control signal flat; the % refers to the signal ratio; also: potency is read from the fitted curve at half-maximal effect)
# In short: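 Readout: HTRF cAMP, cAMP-d2 competing with cellular cAMP for anti-cAMP cryptate, read after 1 h. Cells: DRD2-HEK293. Conditions: 0.1 mM Ro20-1724, 12 nM quinpirole, 200 nM NKH477, 30 min RT.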
# [19] = target: Beta-2 adrenergic receptor (Homo sapiens) (UniProt P07550); test: Adrenergic beta2 receptor (ADRB2) small molecule antagonists, cell-based qHTS assay (AID 1963592); also: series mostly up to about 92 µM; nearly all actives have a fitted effect of over 50% in size
# In short: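 Cells (CHO, stable ADRB2 overexpression) incubated 18-20hr at 37C; compounds added from DMSO; agonist mix (1nM isoproterenol, 100uM IBMX, 25uM Ro-20-1724) added; 0.5hr RT; d2-cAMP and anti-cAMP-cryptate added; 1hr RT; 665/615 nm read.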
# [20] = Nuclear factor erythroid 2-related factor 2/antioxidant responsive element (Nrf2/ARE) small molecule agonists: luciferase reporter gene qHTS assay in human keratinocytes (AID 1919969); also: nearly all actives have a fitted effect of over 35% in size
# Muscarinic acetylcholine receptor M1 (Homo sapiens), sequence (P11229 whole entry, looked up): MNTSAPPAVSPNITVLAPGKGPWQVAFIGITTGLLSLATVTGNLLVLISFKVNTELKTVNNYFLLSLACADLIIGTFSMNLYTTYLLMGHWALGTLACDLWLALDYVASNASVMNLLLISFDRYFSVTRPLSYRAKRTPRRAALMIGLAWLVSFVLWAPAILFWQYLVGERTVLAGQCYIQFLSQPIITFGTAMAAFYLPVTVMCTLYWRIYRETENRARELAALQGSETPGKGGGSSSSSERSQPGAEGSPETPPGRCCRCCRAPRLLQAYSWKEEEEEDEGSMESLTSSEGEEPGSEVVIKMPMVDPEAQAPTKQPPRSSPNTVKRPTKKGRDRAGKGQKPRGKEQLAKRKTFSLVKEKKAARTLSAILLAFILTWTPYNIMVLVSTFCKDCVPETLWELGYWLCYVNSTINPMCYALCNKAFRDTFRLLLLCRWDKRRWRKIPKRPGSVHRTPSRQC
# Gonadotropin-releasing hormone receptor (Homo sapiens), sequence (P30968 whole entry, looked up): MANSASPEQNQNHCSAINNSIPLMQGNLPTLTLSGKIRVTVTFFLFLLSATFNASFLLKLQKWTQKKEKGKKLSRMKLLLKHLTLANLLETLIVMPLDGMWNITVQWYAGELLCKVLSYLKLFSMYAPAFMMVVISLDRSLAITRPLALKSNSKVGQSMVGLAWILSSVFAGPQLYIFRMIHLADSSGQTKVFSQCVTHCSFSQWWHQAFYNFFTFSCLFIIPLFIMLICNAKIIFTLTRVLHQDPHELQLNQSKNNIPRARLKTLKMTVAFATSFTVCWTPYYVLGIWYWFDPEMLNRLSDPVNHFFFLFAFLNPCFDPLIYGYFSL
# KiSS-1 receptor (Homo sapiens), sequence (Q969F8 whole entry, looked up): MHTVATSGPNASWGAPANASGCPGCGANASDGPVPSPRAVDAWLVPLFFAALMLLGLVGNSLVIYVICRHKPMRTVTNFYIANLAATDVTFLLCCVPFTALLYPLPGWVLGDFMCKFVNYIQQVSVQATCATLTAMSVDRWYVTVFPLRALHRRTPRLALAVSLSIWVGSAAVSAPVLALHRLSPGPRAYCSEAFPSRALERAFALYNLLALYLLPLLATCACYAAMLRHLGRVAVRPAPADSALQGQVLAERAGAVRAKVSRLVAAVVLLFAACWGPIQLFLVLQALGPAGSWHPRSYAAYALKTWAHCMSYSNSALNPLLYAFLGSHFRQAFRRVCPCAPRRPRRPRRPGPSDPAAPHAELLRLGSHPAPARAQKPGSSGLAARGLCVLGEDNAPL
# D(2) dopamine receptor (Homo sapiens), sequence (P14416 whole entry, looked up): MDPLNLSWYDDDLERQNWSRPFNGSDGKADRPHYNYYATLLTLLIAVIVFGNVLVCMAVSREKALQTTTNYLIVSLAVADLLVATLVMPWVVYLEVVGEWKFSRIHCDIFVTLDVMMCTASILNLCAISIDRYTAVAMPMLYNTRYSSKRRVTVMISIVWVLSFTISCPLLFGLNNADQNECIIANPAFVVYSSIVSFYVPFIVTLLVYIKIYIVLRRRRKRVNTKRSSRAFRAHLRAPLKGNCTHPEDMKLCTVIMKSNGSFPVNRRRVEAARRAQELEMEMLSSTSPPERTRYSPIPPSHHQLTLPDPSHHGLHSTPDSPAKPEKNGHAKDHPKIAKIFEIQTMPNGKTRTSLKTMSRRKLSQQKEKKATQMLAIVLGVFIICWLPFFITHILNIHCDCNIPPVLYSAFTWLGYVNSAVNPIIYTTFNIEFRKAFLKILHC
# Beta-2 adrenergic receptor (Homo sapiens), sequence (P07550 whole entry, looked up): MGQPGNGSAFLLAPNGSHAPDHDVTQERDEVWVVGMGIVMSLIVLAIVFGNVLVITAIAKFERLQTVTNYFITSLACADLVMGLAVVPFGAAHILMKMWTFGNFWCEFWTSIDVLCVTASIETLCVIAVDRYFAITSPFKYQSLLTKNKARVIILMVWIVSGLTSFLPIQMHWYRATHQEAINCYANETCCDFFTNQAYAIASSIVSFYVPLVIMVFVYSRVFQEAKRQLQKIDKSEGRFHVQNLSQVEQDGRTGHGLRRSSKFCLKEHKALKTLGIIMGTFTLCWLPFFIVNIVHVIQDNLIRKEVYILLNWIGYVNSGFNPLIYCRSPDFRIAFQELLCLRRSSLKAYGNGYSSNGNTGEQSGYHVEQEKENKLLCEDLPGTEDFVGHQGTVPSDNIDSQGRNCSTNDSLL
# 5-hydroxytryptamine receptor 2A (Homo sapiens), sequence (P28223 whole entry, looked up): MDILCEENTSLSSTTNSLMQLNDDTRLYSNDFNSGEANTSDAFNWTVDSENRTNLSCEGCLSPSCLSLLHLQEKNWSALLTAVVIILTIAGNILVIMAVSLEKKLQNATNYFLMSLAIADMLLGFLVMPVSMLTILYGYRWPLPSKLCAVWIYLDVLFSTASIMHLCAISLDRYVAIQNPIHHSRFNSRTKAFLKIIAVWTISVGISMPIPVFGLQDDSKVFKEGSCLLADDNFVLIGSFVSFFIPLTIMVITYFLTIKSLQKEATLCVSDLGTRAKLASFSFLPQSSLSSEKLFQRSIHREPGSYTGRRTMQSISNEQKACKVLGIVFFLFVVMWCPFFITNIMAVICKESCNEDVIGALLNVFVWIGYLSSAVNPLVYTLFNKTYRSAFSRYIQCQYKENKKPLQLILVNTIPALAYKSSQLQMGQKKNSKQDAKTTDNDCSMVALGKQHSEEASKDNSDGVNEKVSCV
Compound,Potency [1],Potency [2],Potency [3],Potency [4],Potency [5],Potency [6],Potency [7],Potency [8],Potency [9],Potency [10],Potency [11],Potency [12],Potency [13],Potency [14],Potency [15],Potency [16],Potency [17],Potency [18],Potency [19],Potency [20]
CC(Cl)CN(C)C (centres undefined),inactive,inactive,inactive,inactive,inactive,inactive,inactive,inactive,inactive,inactive,inactive,inactive,inactive,inactive,inactive,inactive,inactive,inactive,,
O=C(Nc1ccccc1)Nc1cnns1,inactive,inactive,inactive,inactive,inactive,inactive,,inactive,inactive,inactive,inactive,inactive,inactive,,inactive,inactive,inactive,inactive,inactive,
CC(C)CCCCCCCOP(=O)(Oc1ccccc1)Oc1ccccc1,inactive,inactive,inactive,,,inactive,,inactive,,inactive,inactive,,inactive,,inactive,,inactive,inactive,inactive,
COc1cc(OC)c(OC)cc1C=O,,inactive,inactive,,,inactive,,,inactive,inactive,inactive,inactive,inactive,,,,,,,inactive
N#CCCC(Br)(C#N)CBr (centres undefined),38.9 µM (active),54.9 µM (active),inactive,inactive,inactive,inactive,inactive,inactive,,inactive,,inactive,,inactive,,,,,,
Clc1ccc2ccccc2c1,inactive,inactive,inactive,inactive,inactive,inactive,inactive,inactive,inactive,inactive,inactive,inactive,inactive,inactive,inactive,,inactive,,,
CN1CC[C@]23c4c5ccc(O)c4O[C@H]2[C@@H](O)C=C[C@H]3[C@H]1C5,inactive,inactive,inactive,,,,,inactive,,inactive,inactive,,inactive,inactive,inactive,inactive,inactive,,inactive,
NCCCNCCCN,inactive,inactive,inactive,inactive,inactive,inactive,inactive,inactive,inactive,,inactive,38.1 µM (active),inactive,inactive,inactive,inactive,inactive,inactive,,
CNC(=O)O/N=C(\C)SC,inactive,inactive,inactive,,,inactive,inactive,,,inactive,inactive,inactive,inactive,inactive,inactive,inactive,inactive,inactive,inactive,
c1cc[c]([Hg][c]2ccccc2)cc1,inactive,inactive,inactive,inactive,inactive,,,,,inactive,inactive,inactive,inactive,,,,,4.33 µM (active),,
ClC1=C(Cl)[C@]2(Cl)[C@@H]3[C@H]4C[C@H]([C@@H]5O[C@H]45)[C@@H]3[C@@]1(Cl)C2(Cl)Cl,inactive,inactive,inactive,inactive,inactive,inactive,inactive,,inactive,,,,,,,,inactive,inactive,,
N#CC(C#N)=C(C#N)C#N,inactive,inactive,inactive,inactive,inactive,inactive,inactive,,inactive,inactive,inactive,,inactive,inactive,inactive,,inactive,,inactive,
CCOC(=O)[C@]1(c2ccccc2)Oc2ccccc2[C@@H]1N,inactive,inactive,inactive,,,inactive,inactive,inactive,,inactive,inactive,8.4 µM (active),inactive,,,,inactive,,inactive,
CN1CCC(O)(c2ccc(F)cc2)C(C(=O)c2ccc(F)cc2)C1 (centres undefined),inactive,inactive,inactive,inactive,inactive,,inactive,inactive,inactive,inactive,,,inactive,inactive,inactive,inactive,inactive,inactive,inactive,
O.O.O.O.O.O.O.O=S(=O)([O-])[O-].[Co+2],inactive,inactive,inactive,,,inactive,inactive,inactive,,,inactive,inactive,inactive,inactive,,,inactive,inactive,inactive,
C[C@]12CC[C@@H](O)C[C@@H]1CC[C@@H]1[C@@H]2CC[C@]2(C)C(=O)CC[C@@H]12,inactive,inactive,inactive,inactive,inactive,inactive,inactive,,inactive,,,,,,inactive,,inactive,inactive,inactive,
O=S(=O)(c1ccc(Cl)cc1)c1ccc(Cl)cc1,,,inactive,,inactive,inactive,,,,10.7 µM (active),,,inactive,inactive,,,inactive,,inactive,inactive
CC(C)(c1cc(Cl)c(O)c(Cl)c1)c1cc(Cl)c(O)c(Cl)c1,38.9 µM (active),inactive,inactive,inactive,inactive,40.8 µM (active),inactive,inactive,,inactive and 13.3 µM (active),55 µM (active) and 24.5 µM (active),33.4 µM (active) and inactive,inactive,,inactive,,inactive,inactive,inactive,
CCNc1nc(Cl)nc(NC(C)(C)C)n1,,inactive,inactive,,,inactive,inactive,inactive,,inactive,inactive,inactive,inactive,,inactive,,inactive,inactive,inactive,inactive

# Source: PubChem BioAssay (Tox21)
